Bioassay records as filed in PubChem BioAssay.
In the library only some 7.9% were active in any assay of this set; here they are far more common.
KB-3-1 tox = KB-3-1 parental cell cytotoxicity; Potency, µM (doses to about 46.1 µM), most hits filed as cytotoxic; KB-3-1 viability, CellTiter-Glo ATP luminescence, 72 h; hit rate 1.4% among 400,000; also: % is scaled to controls: 0 for no effect and ±100 for the full control effect; nearly all actives have a fitted effect of over 60% in size
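Cytotoxicity measured as CellTiter-Glo luminescence after 72 h at 37 C. Compound titrations were pinned onto drug-naive KB-3-1 parental adenocarcinoma cells grown in DMEM with 10% FBS, and normalized data fitted to concentration-response curves.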
HT1080NT lethal = kills 2HG-producing HT-1080-NT fibrosarcoma cells; HT-1080-NT fibrosarcoma viability, CellTiter-Glo ATP luminescence, 48 h; Potency, µM (top dose mostly 46.1 µM), for the others: at the highest dose activity, negative = less viability, actives largely listed as cytotoxic; hit rate 1.6% among 360,000;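 also: NT is the 2HG producing partner of a matched IDH1 knockdown line; 0% = DMSO-treated cells and -100% = media-only wells without cells; nearly all actives have a fitted effect of over 55% in size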
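Viability by CellTiter-Glo luminescence after 48 h compound exposure at 37C of HT-1080-NT cells (750/well, RPMI, 5% FBS). % activity scaled between DMSO wells and medium-only wells, then curve-fitted and categorized by curve class.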
SW480 rerep = DNA re-replication induction in SW480 cells. SW480 DNA re-replication, Hoechst DNA content imaging, 48 h. Potency, µM (titrated, usually from 46.1 µM), for the others: at the top dose re-replication activation, most hits filed as activators. hit rate 1.8% among 340,000. AID 624297; also: % of control where 0% means no effect; nearly all actives have a fitted effect of over 55% in size
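Compounds, transferred as 23 nL by pin tool, were incubated with cells for 48 hr; DNA content per nucleus was then quantified by Hoechst staining and fluorescence plate imaging.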
HT1080 IDH1KD tx = kills HT-1080 cells with IDH1 knockdown; HT-1080 IDH1 knockdown viability, ATP luminescence, 48 h; Potency, µM (series often up to 46.1 µM), without a hit: at the highest dose activity, negative = toxicity, actives largely listed as cytotoxic; hit rate 2% among 360,000; AID 686971;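 also: 0% = DMSO wells and -100% = cell-free medium wells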
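Assay cells: HT-1080 with IDH1 knockdown, 750 per well, RPMI/5% FBS. Exposure: 48 h at 37 °C following 2 h pre-incubation. Read: CellTiter-Glo luminescence; fitted concentration-response, curve class assigned.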
MCF10A rerep = induces DNA re-replication in MCF 10a normal breast cells | hit rate 2.9% among 350,000 | MCF 10A DNA re-replication, Hoechst nuclear intensity, 48 h | Potency, µM (doses to about 46.1 µM), for the others: at the highest dose activity, positive = re-replication, usual class: activators | AID 624296; also: % of control where 0% means no effect; nearly all actives have a fitted effect of over 50% in size
KB-V1 MDR tox = kills drug-selected multidrug resistant KB-V1 cells. AID 1347076. hit rate 3.4% among 400,000. KB-V1 MDR cells viability, CellTiter-Glo, 72 h. Potency, µM (series often up to 46.1 µM), usual class: cytotoxic; also: % is scaled to controls: 0 for no effect and ±100 for the full control effect; nearly all actives have a fitted effect of over 60% in size
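KB-V1, DMEM (no phenol red) + 10% FBS; cpd pin-transferred, titration series; 72 h, 37 degrees C; CellTiter-Glo, luminescence. Data normalized, curve-fit.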
* hit, by the source's call; i = inactive; ? = inconclusive; nt = no result given; [ ] = another dose, or the depositor's remark. Calls follow the shape of the dose curve; as a rule, active = well fitted curve in the direction sought with a large enough effect; inconclusive = small, poorly fitted or top-dose-only effect, or another doubt; inactive = no such curve, though single readings can be large; an effect the other way counts as inactive or inconclusive. Potency is read from the fitted curve at half-maximal effect.

SMILES	KB-3-1 tox	HT1080NT lethal	SW480 rerep	HT1080 IDH1KD tx	MCF10A rerep	KB-V1 MDR tox
Nc1nc(=O)n(C2OC(CO)C(O)C2O)cc1F (centres undefined)	i	?	nt	-26.5%	nt	i
CCC(=O)NC(c1ccccc1OC)c1ccc2cccnc2c1O (centres undefined)	10.3µM*	0.794µM*	1.8%	0.501µM*	6.9%	?
Nc1cccc2c1C(=O)N(CCOc1ccccc1F)C2=O	i	-1.3%	?	-1.8%	18.4µM*	i
CCOC(=O)N1CCN(C(=O)c2ccc3c(=O)n(Cc4ccc(Cl)cc4)c(=S)[nH]c3c2)CC1	23.1µM*	-2.1%	-4.4%	-20.6%	?	13µM*
OC(C[n+]1c(Cl)ccc2ccccc21)c1ccccc1 (centres undefined)	i	nt	nt	nt	nt	?
Cc1cc2cc3c(=O)[nH]c(=O)cc-3n(CC(O)C(O)C(O)CO)c2cc1C (centres undefined)	i	-7.6%	nt	-13.9%	nt	i
Cc1cc2ccccn2c1C(C[N+](=O)[O-])c1ccc(N(C)C)cc1 (centres undefined)	i	-1.0%	25.3%	-23.0%	0.3%	i
CCCN1CNc2c(c(=O)[nH]c(=S)n2CCc2ccc(C)cc2C)C1	nt	14.0%	nt	1.8%	nt	nt
Cc1ccc(NC(=O)C2CCCN(c3ncnc4onc(C)c34)C2)c(Cl)c1 (centres undefined)	2.59µM*	nt	nt	nt	nt	?
O=C(Nc1cccnc1)c1cc2c(s1)-c1ccccc1OC2	i	-0.8%	13.8%	8.2%	0.5%	i
CCNC(=O)Cn1c(-c2cccs2)cc2ccccc21	i	nt	nt	nt	nt	i
O=C1C=CC2(C=C1)O[C@H](Cc1ccccc1)[C@@H](Cc1ccccc1)O2	?	3.66µM*	0.92µM*	1.16µM*	?	16.4µM*
COc1ccccc1C(=O)Nc1cc(-c2cccc(Br)c2)nn1-c1ccccc1	i	nt	nt	nt	nt	i
Cc1cccc(C)c1NC(=O)COC(=O)C1Cc2ccccc2CN1C(=O)c1ccccc1 (centres undefined)	i	-1.0%	0.0%	9.9%	0.1%	8.2µM*
COc1ccc(NC(=O)Nc2cc(-c3cn4cccnc4n3)ccc2C)cc1	i	nt	nt	nt	nt	i
O=C(C1CCN(S(=O)(=O)c2cccs2)CC1)N1CCCCC1	i	-0.3%	-16.3%	-3.8%	3.2%	i
Cc1nc(NCc2ccco2)c2c(C)c(C)sc2n1	11.6µM*	5.62µM*	?	2.82µM*	23.6%	?
COc1ccccc1CNC(=O)C(=O)NCC1CCCN1S(=O)(=O)c1cc(C)ccc1C (centres undefined)	i	-0.1%	nt	-0.9%	nt	i
CCOC(=O)c1cccc(NC(=O)C2Cc3ccccc3N2C(=O)c2ccccc2)c1 (centres undefined)	i	nt	nt	nt	nt	i
Cc1ccccc1/C=C1\Sc2ccc(C(=O)N3CCN(c4ccccn4)CC3)cc2N(C)C1=O	i	0.0%	3.0%	-14.6%	23.1µM*	?
CC(C)(C)CC(C)(C)c1cc(Cc2cc(C(C)(C)CC(C)(C)C)cc(-n3nc4ccccc4n3)c2O)c(O)c(-n2nc3ccccc3n2)c1	nt	nt	-3.2%	nt	-1.0%	nt
Clc1cccc(OCCN2CCNCC2)c1	i	-6.3%	18.4µM*	8.2%	4.3%	i
Cc1ccc2[nH]c3c(c2c1)CN(C(=O)CN1CCN(Cc2ccc4c(c2)OCO4)CC1)CC3	?	20.6µM*	8.9%	?	3.7%	i
COc1ccc(CN(C)CC(O)COC(c2ccc(OC)cc2)c2ccc(OC)cc2)cc1 (centres undefined)	i	20.6µM*	?	?	?	?
O=C(Nc1nnc2n1CCS2)c1ccccc1C(F)(F)F	i	nt	nt	nt	nt	i
SMILES	KB-3-1 tox	HT1080NT lethal	SW480 rerep	HT1080 IDH1KD tx	MCF10A rerep	KB-V1 MDR tox
CC(=O)Nc1ccc(OC(=O)c2ccc(Cl)cc2)cc1	i	-9.6%	0.5%	10.0%	-1.7%	i
CC1CCCCC1NC(=O)c1cc2c(=O)n3ccccc3nc2n1C (centres undefined)	i	1.0%	?	-2.9%	-3.2%	i
C[C@@H]1C(c2ccc(F)cc2)=NN(c2ccccc2)[C@H]1C(=O)N1CCOC1=O	?	-18.4%	2.7%	-26.7%	?	i
Cc1ccc(CCNC(=O)C2CCN(S(=O)(=O)c3ccc4c(ccn4C)c3)CC2)cc1	i	nt	nt	nt	nt	i
Cc1ccc(OC(=O)c2oc3ccc(F)cc3c2C)c(C)c1	i	-17.9%	18.4µM*	6.6%	?	i
Cc1cc(C(=O)COc2cccnc2[N+](=O)[O-])c(C)n1Cc1cccs1	?	?	11.0%	-2.2%	?	?
CCOc1ccc(CCNC(=O)c2cc3c(=O)n(C)c4ccccc4c3n2C)cc1OCC	?	nt	nt	nt	nt	i
Cc1occc1-c1nnc(SCC(=O)Nc2ccc(F)cc2)n1Cc1ccccc1	?	20.6µM*	26.1%	?	?	8.2µM*
CC(C)C(=O)Nc1cccc(C(=O)OCC(=O)c2ccc(Cl)cc2Cl)c1	i	-0.5%	2.9%	0.0%	10.0%	14.6µM*
Cc1cc(C)n(CC(O)COc2ccc(Cl)cc2Cl)n1 (centres undefined)	?	10.9%	24.5%	13.1%	1.7%	10.3µM*
COc1ccc(NC(=O)c2cccc(S(=O)(=O)Nc3ccc(Br)cc3)c2)cn1	11.6µM*	?	-4.5%	?	?	?
CCCOc1ccc(OCCNC2CCCC2)cc1	i	-2.5%	-3.6%	0.1%	?	23.1µM*
COC(=O)c1scc(C)c1NC(=O)/C=C/C(=O)O	i	4.6%	-19.1%	5.3%	-2.9%	i
O=C(/C=C/c1ccc([N+](=O)[O-])cc1)c1ccccc(=O)c1O	?	6.51µM*	5.8µM*	5.8µM*	2.91µM*	1.03µM*
COc1ccc(Cl)cc1NC(=O)c1ccc2c(c1)CCCN2S(C)(=O)=O	i	nt	nt	nt	nt	i
COC(=O)[C@@]1(Cc2ccc(F)cc2)[C@H]2c3cc(C(=O)N(C)C)n(Cc4ccsc4Br)c3C[C@H]2CN1C(=O)c1ccccc1	?	?	nt	?	nt	20.6µM*
Cn1c(=O)n(C)c2cc(NC(=O)COc3ccccc3)ccc21	i	0.1%	-12.2%	-1.1%	1.6%	i
COc1ccccc1CNC(=O)c1cc2cccc3c2n1CCS3	i	nt	nt	nt	nt	i
O=C(NCCSc1c(-c2ccc(Br)cc2)[nH]c2ccccc12)c1ccc(S(=O)(=O)N2CCOCC2)cc1	i	nt	nt	nt	nt	i
CCOC(=O)c1c(NC(=O)/C=C/C(=O)O)sc(C)c1-c1ccc(C)c(C)c1	i	?	12.6%	?	4.11µM*	i
COc1cc([C@@H]2c3cc4c(cc3[C@@H](O)[C@H]3COC(=O)[C@H]23)OCO4)cc(OC)c1O[Si](C)(C)C(C)(C)C	5.8µM*	?	-7.3%	?	?	?
Cc1noc(C)c1S(=O)(=O)N(CC(=O)Nc1ccc(F)cc1F)c1ccc(C(C)C)cc1	?	nt	nt	nt	nt	i
O=C1c2[nH]nc(-c3ccccc3O)c2C(c2cccc(Cl)c2)N1Cc1ccco1 (centres undefined)	?	?	?	?	7.31µM*	14.6µM*
